Drawing on PubChem BioAssay AID651636 (Sanford-Burnham Center for Chemical Genomics, 2012), this text covers inhibition for 87 molecules.

Each structure is given as a SMILES string. Out of some 360,000 compounds screened, about 3,000 (0.83%) were called active. This is one part of a sample in which actives are shown more often than they occur. Unmarked numbers belong to inactive results. No stated cut-off is given here; in the data, active means inhibition above about 38%; inactive means the rest.

Chain of G-protein coupled receptor 183 (Homo sapiens) (P32249 whole entry, looked up, the tested form may be a part): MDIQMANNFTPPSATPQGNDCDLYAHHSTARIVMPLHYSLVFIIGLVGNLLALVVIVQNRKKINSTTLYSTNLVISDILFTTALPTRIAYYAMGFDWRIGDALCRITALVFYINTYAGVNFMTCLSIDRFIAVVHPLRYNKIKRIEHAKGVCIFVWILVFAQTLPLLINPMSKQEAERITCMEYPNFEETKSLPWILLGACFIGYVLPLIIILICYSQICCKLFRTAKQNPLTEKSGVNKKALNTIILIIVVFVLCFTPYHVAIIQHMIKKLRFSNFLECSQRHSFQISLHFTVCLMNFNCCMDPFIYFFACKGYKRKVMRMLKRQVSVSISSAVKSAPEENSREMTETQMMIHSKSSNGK

The experiment addresses G-protein coupled receptor 183 (Homo sapiens) (UniProt P32249). Kind of experiment: blockers of oxysterol-driven EBI2 arrestin signaling – cell-based, luminescence, 7a,25-OHC stimulation, uHTS, primary screen (AID 651636).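 Further: enzyme fragment complementation signal reports receptor beta-arrestin coupling in cells; 0% = agonist plus DMSO wells and 100% = wells without agonist.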 The following applies: EBI2 beta-arrestin recruitment, 7a,25-OHC stimulated, at 5 µM, hits give high values.
As for `CC(CNS(=O)(=O)c1ccc(Br)cc1)CN(C)C` (configuration not stated), the inhibition was 0.0488%.
The result for `COc1cccc(CNC(=O)C2CCN(S(=O)(=O)c3cccc4cccnc34)CC2)c1` reads -6.22%.
The result for `O=S1(=O)CC(N2CCN(CCO)CC2)CN1Cc1cn(Cc2cccc(Cl)c2)nn1` (configuration not stated) reads -6.79%; that for `NC(=O)C1(N2CCCCC2)CCN(C2CC(=O)N(Cc3ccc(N4CCCC4=O)cc3)C2=O)CC1` (configuration not stated), -18.3%; that for `CC1CCCN(CC(=O)Nc2cc(Cl)ccc2Oc2ccccc2)C1` (configuration not stated), 6.08%.
`CCCNC(=O)N1CCN(C(=O)NCCC)CC1`: the inhibition is -0.62%.
The result for `COc1ccc(N(C(=O)c2snc(C(N)=O)c2N)C(C(=O)NC2CCCC2)c2ccc(C)o2)c(OC)c1` (configuration not stated) reads 34.7%; that for `COc1ccc(N2CCN(C(=O)COc3ccc4c(C)cc(=O)oc4c3)CC2)cc1`, -7.37%.
The result for `Cc1ccc(C(=O)c2coc3ccc(O)c(CN(C)C)c23)cc1` reads -7.39%; that for `COc1cc2c(cc1OC)CC1(CCCCC1)N=C2`, 7.31%.
The result for `COc1ccc(NC(=O)CSc2ncnc3[nH]ncc23)cc1` reads -1.87%; that for `CCOC(=O)C1CCN(C(=O)COc2cc(C)c(Br)c(C)c2)CC1`, 74.6% (active).
In the case of `COc1ccccc1N1CCN(C(=O)C2Cc3ccccc3CN2C(=O)c2ccco2)CC1` (configuration not stated), the inhibition is 7.65%.
The result for `N#Cc1ncc(C(F)(F)F)cc1Oc1cccnc1` reads -11%; that for `Cc1ccc(OCC(=O)N2CCN(S(=O)(=O)c3ccc(Cl)s3)CC2)cc1C`, 90% (active); that for `COc1ccc(C(=O)CC(=O)c2ccc(C)cc2)c(O)c1`, -3.66%.
The result for `Cc1ccc(O/C=C2\OC(=O)c3ccccc32)cc1` reads 55.5% (active); that for `COc1ccccc1C(c1nnnn1C(C)(C)C)N1CCN(Cc2ccccc2)CC1` (configuration not stated), -27.6%.
The result for `COc1ccccc1CNC(=O)C1CCN(c2nc3ccccc3o2)CC1` reads 4.11%; that for `O=C(NCCc1ccccc1Cl)C1CCC(=O)N(CCCc2ccccc2)C1` (configuration not stated), 8.34%; that for `CCC(=O)Nc1ccccc1C(=O)N1CCN(Cc2ccccc2)CC1`, -10.6%.
On to `O=C(NCc1ccc(F)cc1)C1CCN(C(=O)Nc2ccc(F)cc2)CC1`, for which the inhibition was 16%.
With `Nc1ccn(CC(=O)N2CCN(c3ccccn3)CC2)c(=O)n1` the figure was -9.67%; with `CCOc1ccc(CCN2C(=S)N([C@@H](CC(C)C)CN3CCC[C@@H]3CN3C(=S)NC[C@@H]3Cc3ccc(O)cc3)C[C@@H]2Cc2ccc(O)cc2)cc1`, 51.8% (active).
The result for `O=C(NCc1ccc(F)cc1)c1cc(C2CCCCN2C(=O)C2CCCCC2)on1` (configuration not stated) reads 13.6%.
The result for `COC(=O)C[C@@H]1C=C[C@@H](NC(=O)c2ccc3c(c2)OCO3)[C@@H](CO)O1` reads 0.556%; that for `CC(=O)c1cc(-c2ccccc2)n(CCC(=O)NC2CCCCCC2)c1C`, -14.6%; that for `CCc1ccc(Nc2ncc3c(n2)CC(c2ccco2)CC3=O)cc1` (configuration not stated), 14.2%.
With `CCOc1ccccc1N1CCN(C(=O)c2ccc3[nH]c(C)c(C)c3c2)CC1`, the inhibition is 18.2%.
With `Cc1cc(C)c2c(=O)n3c(nc2c1)C(CC(C)C)NC(=O)c1cc2ccccc2cc1-3` (configuration not stated) the figure was 77.3% (active); with `O=C(c1cc2cc(F)ccc2[nH]1)N1CCN(c2ccc(F)cc2)CC1`, 71.3% (active).
As for `O=C(CCc1ccccc1)NNC(=O)COc1ccc(Cl)cc1`, the inhibition is 38.4% (active).
The result for `O=C(CNC(=O)c1ccccc1Br)NCCSc1ccc(Br)cc1` reads 22%; that for `CC(=O)c1ccc(S(=O)(=O)N2CCC(Oc3ccc(-n4cnnn4)cc3)CC2)cc1`, 2.61%.
For the molecule `CC[n+]1c(C)n(-c2ccccc2)c2ccc(NC(C)=O)cc21`, the inhibition is 3.98%.
With `Cc1cc(Cl)c2oc(C(=O)N3CCC(O)(c4ccccc4)CC3)c(C)c2c1` the figure was 73.4% (active); with `COc1ccc(C2Nc3ccccc3C(=O)N2c2ccc(Cl)cc2)cc1Cn1cc([N+](=O)[O-])cn1` (configuration not stated), 4.76%; with `CCCn1nc(NC(=O)C(C)C)c2cc3cc(OC)ccc3nc21`, 16.4%.
The result for `CCn1c(N)c(Br)c(=O)[nH]c1=O` reads -5.96%; that for `Cc1cc(S(=O)(=O)N2CCOCC2)ccc1OCC(=O)N1CCOCC1`, -8.03%; that for `O=C(O)C1C2C=CC(C2)C1C(=O)NCc1ccccc1` (configuration not stated), -5.43%.
Regarding `O=C(CSc1ccc(Cl)cc1)NC1CC1`, the inhibition was -0.473%.
For the molecule `CCOc1ccc(S(=O)(=O)NCCC(=O)NCC2CCCO2)cc1` (configuration not stated), the inhibition is -4.42%.
The result for `Cn1cc[n+](C)c1COc1ccc(C=O)cc1` reads -3.22%; that for `CCOC(=O)c1cnc(SCc2nc(N)nc(Nc3ccc(OC)cc3)n2)nc1N`, -2.38%.
Turning to `COc1ccccc1-n1c(=S)[nH]c2c(sc(=S)n2-c2ccc(C)cc2C)c1=O`, the inhibition was 0.762%.
The result for `Cc1cc(C(=O)N2CCN(c3ccccn3)CC2)c(C)o1` reads -3.6%; that for `CN1CCc2ccccc2C1Cc1ccccc1NC(=O)c1sc2ccccc2c1Cl` (configuration not stated), 65.6% (active).
With `O=C(c1ccccc1Oc1ccccc1)N1CCN(c2ccc(F)cc2)CC1` the figure was 7.76%; with `c1ccc(-c2cnc(CN3CCN(c4ccccc4)CC3)o2)cc1`, 3.15%; with `COc1ccc(CN2C(=O)CN=C2Nc2ccc(C)cc2C)cc1`, -8.98%.
In the case of `CCN1CCN(C(=O)N(Cc2ccc(Cl)cc2)S(=O)(=O)c2ccc(C)cc2)CC1`, the inhibition is -6.18%.
`COc1cc(/C=C(/NC(=O)c2ccccc2)C(=O)Nc2cccc(O)c2)c([N+](=O)[O-])cc1OC`: the inhibition is 5.05%.
The result for `Cc1cc(OCCOc2cccc3cccnc23)c(C)cc1Cl` reads 46.6% (active).
With `CCOc1ccc(/C=C/C(=O)N(CC)CC(=O)NCc2cccs2)cc1OC` the figure was 2.03%.
The result for `COc1ccc(-c2cn(-c3ccc(OC)cc3)c(=S)[nH]2)cc1` reads 86.5% (active); that for `C=CCOc1ccc(/C=C/C(=O)OCC(=O)NC(C)c2ccc(F)cc2)cc1` (configuration not stated), 29.1%.
On to `CC(=O)Nc1ccc(SCC(=O)Nc2ccccc2Oc2ccccc2)cc1`, for which the inhibition is 6.4%.
The result for `Cc1ccc(S(=O)(=O)NC2(C(F)(F)F)NC(=O)N(CCc3ccccc3)C2=O)cc1` (configuration not stated) reads -2.6%; that for `Cc1ccc(-c2nn(-c3ccccc3)cc2C(=O)Nc2cccc(S(=O)(=O)N3CCOCC3)c2)cc1`, 27.6%.
With `COc1ccc([N+](=O)[O-])cc1NC(=O)CC1SC(=Nc2cccc(C)c2C)N(/N=C(\C)c2ccc(C)cc2)C1=O` (configuration not stated) the figure was 3.23%.
The result for `CC(Sc1nncn1C)C(=O)Nc1ccccc1-c1ccccc1` (configuration not stated) reads -4.03%.
Take `CN(C)S(=O)(=O)c1cccc(NC(=O)COc2ccc3ccccc3c2)c1`: the inhibition was 8.2%.
The result for `O=C(CC1SCCNC1=O)Nc1ccc(Cl)cc1` (configuration not stated) reads 0.627%; that for `CCOC(=O)N1CCN(C(=O)COc2ccc(Br)cc2)CC1`, 89% (active); that for `Cc1ccccc1C(=O)NCC(c1ccco1)N1CCc2ccccc21` (configuration not stated), 6.76%.
With `O=C(CN1CCN(S(=O)(=O)c2ccc(Cl)s2)CC1)N1CCCCC1` the figure was -6.5%; with `Cc1cccc(Oc2c([N+](=O)[O-])c(=O)n(C)c3ccccc23)c1`, -38.4%; with `CN(C)c1nc(=Nc2cccc(Cl)c2)ss1`, 1.94%.
`COc1cccc(C2=CC(=O)C[C@H](c3ccc(OC)c(OC)c3)C2)c1`: the inhibition was 10.2%.
With `COc1ccc(N2C(=O)C(O)C2c2ccc(C)cc2)cc1` (configuration not stated) the figure was -10.7%; with `O=C(/C=C/c1ccc(Cl)cc1)N1CCN(c2ccccc2[N+](=O)[O-])CC1`, 93.1% (active); with `CC(=O)c1ccc(S(=O)(=O)N2CCN(c3nc4c(C)c(C)ccc4cc3C#N)CC2)cc1`, 15.8%.
On to `COc1cccc(NC(=O)Cn2c3ccccc3c3nc4n(c(=O)c32)CCS4)c1`, for which the inhibition was 62% (active).
With `Cc1cnc(CN(C)C(=O)CC2C(=O)NCCN2Cc2cccc(F)c2F)[nH]1` (configuration not stated) the figure was -7.04%; with `CCc1nn(CCCC(=O)NC(C)c2ccccc2)c(=O)c2cc3occc3n12` (configuration not stated), -11%.
With `CO/N=C(/CS(=O)(=O)c1ccc(Br)cc1)c1ccc(OC)cc1` the figure was 2.11%; with `O=C(/C=C/c1cccc([N+](=O)[O-])c1)OCC(=O)N1CCOCC1`, 1.92%; with `CC(=O)C[C@@H]1OC[C@H](CO)N1S(=O)(=O)c1ccc(C)cc1`, 3.35%.
With `Cc1ccc(N2CC(C(=O)Nc3ccc(S(=O)(=O)N4CCCC4)cc3)CC2=O)cc1C` (configuration not stated) the figure was 45.4% (active); with `O=C(Nc1ccc2c(c1)OCO2)C1CC(c2c(F)cccc2Cl)=NO1` (configuration not stated), 0.962%; with `COC(=O)[C@]12CCCCC=C1N(Cc1ccc3c(c1)OCO3)C(=O)[C@H](CC(=O)NCc1cccs1)C2`, 0.7%.
`Cc1cc(C)cc(NC(=O)NC2CCN(CC(=O)Nc3cccc(Cl)c3C)CC2)c1`: the inhibition is 18.1%.
With `O=C(Nc1ccccc1Cl)/C(Cl)=C(\Cl)S(=O)c1ccccc1` (configuration not stated) the figure was 59.7% (active); with `CCN1CCN(c2ccc([N+](=O)[O-])cc2C(=O)c2ccc(Cl)cc2)CC1`, 8.05%; with `Cc1cccc(-c2nc3c(c(SCC(=O)N4CCOCC4)n2)CCCC3)c1`, 4.2%.
With `COc1ccccc1N1CCN(C(=O)C(=O)N/N=C/c2ccccc2F)CC1` the figure was 2.46%.
